Measured values: PubChem BioAssay (NCATS)
Active and inactive are the calls of the source. The call rests on the fitted dose curve; in most records, active means well fitted curve in the direction sought with a large enough effect; inconclusive means small, poorly fitted or top-dose-only effect, or another doubt; inactive means no such curve, though single readings can be large or run the other way.

Biological target: Methanococcus maripaludis chaperonin (MmCpn) (UniProt Q6LX38)
Assay: High-Throughput Screening for Modulators of Cytosolic Chaperonin Activity: MmCpn Primary Screen (AID 488978)
Details: Purified MmCpn ATPase activity, ADP HTRF detection, 10 min; series mostly up to 76.9 µM
Text: Chaperonins are key components of the cellular chaperone machinery. These large complexes consist of two stacked 7-9 membered rings, each containing a central cavity. Substrates are folded within the cavity in an ATP-dependent manner. TRiC is a complex of eight different, essential proteins. As each of the genes encoding the eight subunits is essential for cell viability and no protocol has been developed to overexpress this enzyme to high levels, several groups have turned to the archaeal homolog of TRiC from Methanococcus maripaludis (MmCpn) as a model system for the study of the type II chaperonin family.
MmCpn was kindly provided by the laboratory of Judith Frydman.
1. Dispense 1.5 ul enzyme of either TriC at 100 nM or MmCpn at 50 nM final concentration.
2. Transfer 23 nl of compound to plate, incubate 5 min at RT.
3. 1.5 ul ATP at 30 uM at final concentration dispensed into plate.
4. Incubate for 10 minutes at 37C (MmCPN), 30C (TriC).
5. 3 ul of the Cisbio ADP Transcreener HTRF detection reagent prepared according to protocol dispensed into plate.
6. Incubate for 5 minutes.
7. Read using EnVision plate reader at Excitation = 320nm and Emission = 590nm, 665nm

Sequence of Methanococcus maripaludis chaperonin (MmCpn) (Q6LX38 1-543): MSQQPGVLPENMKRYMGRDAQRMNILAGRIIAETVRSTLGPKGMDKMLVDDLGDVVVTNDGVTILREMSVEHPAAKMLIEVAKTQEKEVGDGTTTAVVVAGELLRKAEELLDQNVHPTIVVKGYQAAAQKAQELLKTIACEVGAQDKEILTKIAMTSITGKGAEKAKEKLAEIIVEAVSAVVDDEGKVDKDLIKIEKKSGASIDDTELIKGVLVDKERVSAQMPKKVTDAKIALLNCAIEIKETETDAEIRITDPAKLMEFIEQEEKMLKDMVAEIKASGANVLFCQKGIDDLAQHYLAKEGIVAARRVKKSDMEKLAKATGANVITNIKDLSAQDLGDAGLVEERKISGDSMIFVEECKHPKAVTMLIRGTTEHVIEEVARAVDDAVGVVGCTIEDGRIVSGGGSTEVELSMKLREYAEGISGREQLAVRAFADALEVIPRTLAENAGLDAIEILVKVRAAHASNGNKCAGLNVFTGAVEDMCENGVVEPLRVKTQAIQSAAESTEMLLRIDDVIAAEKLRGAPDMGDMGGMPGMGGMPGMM

| SMILES | outcome |
| --- | --- |
| Nc1ccc(CCN2CCN(c3cccc(C(F)(F)F)c3)CC2)cc1 | inactive |
| CC(C)NP(=O)(NC(C)C)OP(=O)(NC(C)C)NC(C)C | inactive |
| CCN1C[C@@]2(COC)C3[C@@H](OC)C4[C@@H]1C3([C@@H]1C[C@]3(O)[C@H](OC(=O)c5ccccc5)[C@@H]1[C@]4(OC(C)=O)[C@@H](O)[C@@H]3OC)[C@H](OC)C[C@H]2O | inactive |
| C[C@@H]1O[C@@H](O[C@H]2C[C@@H](O)[C@]3(CO)[C@@H]4C(CC[C@]3(O)C2)[C@@]2(O)CC[C@H]([C@@H]3COC(=O)C3)[C@@]2(C)C[C@H]4O)[C@H](O)[C@H](O)[C@H]1O (stereo not given in full) | inactive |
| C[N+]1(C)C2CCC1CC(OC(=O)c1c[nH]c3ccccc13)C2 (stereo not given) | inactive |
| CCCN(CCC)CCc1c[nH]c2ccc(C(N)=O)cc12 | inactive |
| C[C@@H]1O[C@H](C[N+](C)(C)C)CS1 | inactive |
| CCCn1c(C)c(C(=O)c2ccc3ccccc3c2)c2ccccc21 | inactive |
| CC(=O)OCC1=C(C(=O)O)N2C(=O)[C@@H](NC(=O)CCC[C@@H](N)C(=O)O)[C@H]2SC1 | inactive |
| CCN(CCCl)Cc1ccccc1Br | inactive |
| NC(Cc1ccc(N(CCCl)CCCl)cc1)C(=O)O (stereo not given) | inactive |
| CN1CC[C@@]2(C)c3cc(OC(=O)Nc4ccccc4)ccc3N(C)[C@@H]12 | inactive |
| CN(N=O)c1ccc(O)c(O)c1 | inactive |
| NC(=O)c1cc(N2CC2)c([N+](=O)[O-])cc1[N+](=O)[O-] | inactive |
| CCCN1CCC[C@@H](c2cccc(O)c2)C1 | inactive |
| NC(N)=NOCC[C@H](N)C(=O)O | inactive |
| CC(N)Cc1c[nH]c2ccc(OCc3cccs3)cc12 (stereo not given) | inactive |
| NC(Cc1cc(O)c(O)cc1O)C(=O)O (stereo not given) | inactive |
| Oc1ccc2c3c1O[C@H]1c4[nH]c5ccccc5c4C[C@@]4(O)C(C2)N(CC2CC2)CCC314 (stereo not given in full) | inactive |
| O=C(O)c1cc[c]([Hg][Cl])cc1 | inactive |

| SMILES | outcome |
| --- | --- |
| Cc1sc2ccccc2c1CC1=NCCN1 | inactive |
| COc1cc(CC(C)N)c(OC)cc1I (stereo not given) | inactive |
| N#C/C(=C/c1ccc(O)c(O)c1)C(N)=S | inactive |
| CCCC[N+]1(C)C2CC(OC(=O)[C@H](CO)c3ccccc3)CC1C1OC12 (stereo not given in full) | inactive |
| C[Se]C[C@H](N)C(=O)O | inactive |
| C[N+]1(C)CCOC(O)(c2ccc(-c3ccc(C4(O)C[N+](C)(C)CCO4)cc3)cc2)C1 (stereo not given) | inactive |
| O=C1C=CC(=O)C=C1 | inactive |
| Ic1ccccc1CNC1C2CCN(CC2)C1C(c1ccccc1)c1ccccc1 (stereo not given) | inactive |
| NCCc1c[nH]c2ccc(C(N)=O)cc12 | inactive |
| COc1ccc2c(c1)[C@@]13CCCC[C@H]1[C@@H](C2)NCC3 | inactive |
| CCCN(CCC)[C@@H]1CCc2cccc(O)c2C1 | inactive |
| N#CCCN | inactive |
| NC(N)=Nc1ccc2[nH]c3c(c2c1)C[C@@]1(O)[C@H]2Cc4ccc(O)c5c4[C@@]1(CCN2CC1CC1)[C@H]3O5 | inactive |
| CN1CC[C@@]2(C)c3cc(O)ccc3N(C)C12 (stereo not given in full) | inactive |
| C[N+]1(C)CCN(c2ccccc2)CC1 | inactive |
| c1ccc2c(N3CCNCC3)cccc2c1 | inactive |
| Clc1ccc(N2CC3CCC(C2)N3)nn1 | inactive |
| Clc1cc(I)cc(Cl)c1NC1=NCCN1 | inactive |
| CCCN(CCC)[C@H]1CCc2c(F)ccc(O)c2C1 | inactive |
| CC1(C(=O)O)C2CCC(O2)C1(C)C(=O)O (stereo not given) | inactive |
